Source: PubChem BioAssay
An excerpt weighted towards active compounds, which were near 3.3% of everything screened.
Sm TGR inh – S. mansoni TGR enzyme inhibition | Q962Y6 | Potency, µM (series often up to 114 µM), without a hit: top-dose activity change, negative = inhibition, hits mostly inhibitors | purified TGR, DTNB reduction, TNB absorbance 405 nm | actives 3% (n = 360,000); also: nearly all actives have a fitted effect of over 60% in size
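TGR 20 nM + NADPH 100 uM (dispensed conc.), cpd preinc 15 min RT; start with NADPH (500 uM addition) then DTNB (15 mM addition). Kinetic TNB absorbance, 405 nm filter. Four-parameter Hill fit across titration.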
AmpC no deterg – AmpC beta-lactamase inhibition without detergent | Potency, µM (doses to about 57.1 µM), inactives show top-dose activity change, negative = inhibition, hits mostly inhibitors | actives 0.52% (n = 330,000) | AID 485341 | AmpC nitrocefin hydrolysis, absorbance 480 nm, 0.0001% Triton;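 also: plate controls were no compound for no effect and no enzyme for full effect; nearly all actives have a fitted effect of over 20% in size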
Target sequence (P00811 whole entry, looked up): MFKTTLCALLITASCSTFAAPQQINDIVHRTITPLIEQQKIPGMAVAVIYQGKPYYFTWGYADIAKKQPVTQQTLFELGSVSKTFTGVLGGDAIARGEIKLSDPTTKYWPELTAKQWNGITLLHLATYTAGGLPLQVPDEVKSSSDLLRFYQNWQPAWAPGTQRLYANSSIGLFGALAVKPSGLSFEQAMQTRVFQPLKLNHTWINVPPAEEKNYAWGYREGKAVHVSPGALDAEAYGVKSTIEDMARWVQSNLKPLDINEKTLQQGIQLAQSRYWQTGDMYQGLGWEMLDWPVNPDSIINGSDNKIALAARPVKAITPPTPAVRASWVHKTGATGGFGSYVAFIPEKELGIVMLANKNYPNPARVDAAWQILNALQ
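AmpC (5.3 nM in the dispensed reagent) in 20 mM phosphate pH 7.0 with 0.01% (detergent screen) or 0.0001% Triton X-100 was preincubated with compounds for 15 min at room temperature. Nitrocefin was then added from an 800 uM solution, and hydrolysis was followed at 480 nm.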
AmpC inh detg – inhibitors of E. coli AmpC beta-lactamase with detergent; P00811; actives 0.041% (n = 370,000); Potency, µM (top dose mostly 114 µM), inactives show at the highest dose activity change, negative = inhibition, most hits filed as inhibitors; AmpC hydrolysis of nitrocefin, absorbance 480 nm, 0.01% Triton; AID 485294;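 also: 0% = no-compound wells and -100% = no-enzyme wells; nearly all actives have a fitted effect of over 25% in size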
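AmpC (5.3 nM in the dispensed reagent) in 20 mM phosphate pH 7.0 with 0.01% (detergent screen) or 0.0001% Triton X-100 was preincubated with compounds for 15 min at room temperature. Nitrocefin was then added from an 800 uM solution, and hydrolysis was followed at 480 nm.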
The depositor's hits bear a star; ? = inconclusive; nt = not tested or not shown; [ ] = remark or other dose. Calls follow the shape of the dose curve; as a rule, active = well fitted curve in the direction sought with a large enough effect; inconclusive = small, poorly fitted or top-dose-only effect, or another doubt; inactive = no such curve, though single readings can be large; an effect the other way counts as inactive or inconclusive. Unless noted, % is scaled to controls: 0 for no effect and ±100 for the full control effect; potency is read from the fitted curve at half-maximal effect.

SMILES	Sm TGR inh	AmpC no deterg	AmpC inh detg
O=C(CSc1nnc(Cc2cccs2)n1Cc1ccco1)Nc1cccc(Cl)c1	?	-49.2%	-10.9%
CCN(C(=O)COC(=O)CNC(=O)c1ccccc1C)C1=CCCCC1	-6.0%	16.5%	-9.0%
CC1=C[C@H](C)[C@H](c2c(F)cccc2Cl)CC1=O	-1.0%	-19.4%	-5.8%
O=S(=O)(NCC(O)COCc1ccco1)c1cccs1 (stereo not given)	12.6µM*	-1.2%	?
COC(=O)c1ccccc1NC(=O)c1noc2c1CSc1ccccc1-2	3.55µM*	nt	0.6%
Cc1c(Cl)cccc1NC(=O)NCc1c(-n2cccc2)sc2c1CCCC2	7.2%	nt	5.3%
Cc1ccc(S(=O)(=O)N2CCOCC2)cc1C(=O)OC(C)C(=O)c1ccccc1 (stereo not given)	5.2%	32.7%	-15.9%
O=C1C=C(Nc2ccccc2O)c2ccccc2C1=O	-35.2%	-20.7%	?
Cc1ccc(C)c(NS(=O)(=O)c2ccc3c(c2)Cc2cc(S(=O)(=O)Nc4cc(C)ccc4C)ccc2-3)c1	-0.7%	7.94µM*	-9.5%
COc1cccc(C(=O)NC2CC3CCCC(C2)N3S(=O)(=O)c2ccccc2)c1 (stereo not given)	6.8%	-20.7%	-0.1%
O=C(CN1CCN(S(=O)(=O)c2cc(C(F)(F)F)ccc2Cl)CC1)N1CCc2ccccc2C1	39.8µM*	178.9%	?
O=C1C2ON(c3ccccc3)C(c3ccncc3)C2C(=O)N1c1ccc(N2CCOCC2)cc1 (stereo not given)	3.2%	98.5%	-14.2%
COc1ccc(F)cc1S(=O)(=O)NCC(c1ccco1)S(=O)(=O)c1ccc(F)cc1 (stereo not given)	0.316µM*	nt	0.6%
Cc1cccc(N2CCN(C(=O)CCNS(=O)(=O)c3cccs3)CC2C)c1 (stereo not given)	-2.3%	15.3%	-8.5%
CCc1ccc(NC(=O)N2CCN(C(=O)C3CCCO3)CC2)cc1 (stereo not given)	5.0%	4.0%	-14.0%
C/C(N)=C(/C#N)C(=O)COC(=O)Cc1coc2cc(C)ccc12	6.7%	-10.4%	5.6%
CNC(=O)Cn1nc(-c2ccc(Cl)cc2)c2ccccc2c1=O	-1.2%	-1.4%	-5.8%
CCn1c(SCC(=O)c2ccc(C)cc2)nnc1-c1ccoc1C	?	11.2%	2.1%
COC(=O)c1ccc(NC(=S)NC2CC2)cc1	15.8µM*	-10.8%	4.0%
CCN1CCOC(=O)C1CC(=O)Nc1cc(Cl)ccc1OC (stereo not given)	14.1µM*	nt	-0.5%
Cc1ccc(C)c(NS(=O)(=O)c2ccc3oc(=O)ccc3c2)c1	10.1%	-2.1%	5.4%
COc1ccc(CC(=O)Nc2cccc(C(=O)O)c2C)cc1	5.4%	3.98µM*	2.4%
Cc1onc(-c2c(F)cccc2Cl)c1C(=O)NCc1ccccc1	5.3%	2.2%	-2.0%
Nc1nc(-c2ccco2)cs1	?	-26.7%	?
Cc1ccc(NC(=O)COC(=O)c2c(-c3ccccc3)noc2C)c(C)c1	36.7%	-22.2%	4.1%
SMILES	Sm TGR inh	AmpC no deterg	AmpC inh detg
CCOC(=O)C1=C(C)N(C)C(=O)NC1c1ccccc1OC (stereo not given)	2.1%	-2.5%	3.5%
CC(O)CNc1nc(NCc2ccccc2)c2cnn(C)c2n1 (stereo not given)	-14.2%	-8.2%	-10.6%
CCc1c(O)nc(SCC(=O)Nc2ccccc2)n(-c2ccccc2)c1=O	-8.5%	-23.6%	?
Cc1ccc(S(=O)(=O)c2nc(-c3ccc(F)cc3)oc2SCC(=O)NC2CCCCC2)cc1	-3.2%	nt	7.3%
CCOc1ccccc1NC(=O)C(OC(=O)c1ccccc1)c1ccccc1 (stereo not given)	-3.9%	-19.8%	0.2%
COc1ccc(N2CCN(C3CCCN(Cc4cccc(C(C)=O)c4)C3)CC2)cc1 (stereo not given)	3.8%	43.3%	6.1%
O=C(CN1C(=O)NC(c2ccccc2)(c2ccccc2)C1=O)NCCNCCO	-13.3%	0.4%	-18.3%
CC1(C)C[C@H]2C=C(C=O)[C@]3(C=O)C[C@]3(C)[C@H]2C1	50.1µM*	-48.0%	-6.8%
CCOc1ccc(C(=O)Nc2ccc3[nH]ncc3c2)cc1	4.8%	-9.9%	-15.3%
CC(=O)N1CCCc2cc(S(=O)(=O)N3CCC(C(=O)N(C)C4CCCCC4)CC3)ccc21	3.3%	nt	3.4%
CCOC(=O)c1ccc(N2C(=O)CC(Sc3ncccn3)C2=O)cc1 (stereo not given)	39.8µM*	-20.3%	1.3%
O=C(/C=C/c1ccco1)Nc1ccc(-c2nc3ccccc3[nH]2)cc1	-18.4%	35.5µM*	-5.6%
